Data from PubChem BioAssay AID1159580 (chemical genetic matrix, 2015).
Several values for one entry are separate records, joined by “and”; a condition that tells them apart may be missing. Equal entries are not always repeated. In all, about 5,500 compounds went through this assay and about 2,000 (36%) were called active. Roughly 18% stayed inconclusive and do not appear here. Rule as the data show it: active = normalized growth mostly below about 0.91 (no sharp cut-off); inconclusive = no clear call, values can overlap the other calls; inactive = mostly above about 0.92. The list shows a part of the results.

Test: chemical genetic growth profiling, strain panel (AID 1159580);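 also: tested at 20 µM; growth read once vehicle control cultures reached saturation at 30 °C; 1 = growth at the plate median or of vehicle wells; lower values mean less growth of the strain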
Conditions: S. cerevisiae deletion strains, growth OD

Measured: normalized growth

CCOc1ccc(Cc2nccc3cc(OCC)c(OCC)cc23)cc1OCC
inactive: locus YAL013W, strain DEP1, hits give low values 0.976 | locus YAL021C, strain ccr4, hits give low values 0.946 | locus YAL026C, strain drs2, hits give low values 0.974 | locus YAL030W, strain snc1, hits give low values 0.99 | locus YBL061C, strain skt5, hits give low values 0.968 | locus YBR009C, strain hhf1, hits give low values 0.975 | locus YBR021W, strain FUR4, hits give low values 0.961 | locus YBR023C, strain chs3, hits give low values 0.974 | locus YBR171W, strain sec66, hits give low values 0.965 | locus YBR229C, strain ROT2, hits give low values 0.969 | locus YBR231C, strain swc5, hits give low values 0.998 | locus YBR279W, strain paf1, hits give low values 0.989 | locus YCL011C, strain gbp2, hits give low values 0.993 | locus YCL016C, strain dcc1, hits give low values 0.981 | locus YCL029C, strain bik1, hits give low values 0.952 | locus YCL069W, strain vba3, hits give low values 0.99 | locus YCR088W, strain abp1, hits give low values 0.969 | locus YDL005C, strain med2, hits give low values 0.989 | locus YDL035C, strain GPR1, hits give low values 0.956 | locus YDL040C, strain nat1, hits give low values 0.976 | locus YDL074C, strain BRE1, hits give low values 0.855 | locus YDL101C, strain DUN1, hits give low values 0.956 | locus YDL134C, strain PPH21, hits give low values 0.939 | locus YDL185W, strain tfp1, hits give low values 0.994 | locus YDL192W, strain arf1, hits give low values 0.958 | locus YDR001C, strain nth1, hits give low values 0.977 | locus YDR069C, strain doa4, hits give low values 0.982 | locus YDR101C, strain arx1, hits give low values 0.967 | locus YDR137W, strain rgp1, hits give low values 0.89 | locus YDR150W, strain NUM1, hits give low values 0.994 | locus YDR159W, strain sac3, hits give low values 0.892 | locus YDR162C, strain NBP2, hits give low values 0.945 | locus YDR195W, strain ref2 1.05 | locus YDR297W, strain sur2, hits give low values 0.976 | locus YDR318W, strain mcm21, hits give low values 0.931 | locus YDR334W, strain swr1, hits give low values 0.974 | locus YDR335W, strain msn5, hits give low values 0.985 | locus YDR388W, hits give low values 0.954 | locus YDR392W, strain spt3, hits give low values 0.866 | locus YDR502C, strain sam2, hits give low values 0.96 | locus YEL003W, strain gim4, hits give low values 0.963 | locus YEL037C, strain rad23, hits give low values 0.956 | locus YEL061C, strain CIN8 (second series), hits give low values 0.959 | locus YEL061C, strain CIN8, hits give low values 0.986 | locus YER015W, strain faa2, hits give low values 0.965 | locus YER016W, strain bim1, hits give low values 0.962 | locus YER110C, hits give low values 0.968 | locus YER111C, strain swi4, hits give low values 0.972 | locus YER155C, strain BEM2 (second series), hits give low values 0.913 | locus YER155C, strain BEM2, hits give low values 0.99 | locus YER167W, strain BCK2, hits give low values 0.956 | locus YFR010W, strain ubp6, hits give low values 0.97 | locus YGL078C, strain dbp3, hits give low values 0.985 | locus YGL086W, strain mad1, hits give low values 0.962 | locus YGL167C, strain pmr1, hits give low values 0.969 | locus YGL173C, strain kem1, hits give low values 0.966 | locus YGL227W, strain vid30, hits give low values 0.998 | locus YGL240W, strain doc1, hits give low values 0.962 | locus YGL248W, strain PDE1, hits give low values 0.944 | locus YGL253W, strain hxk2, hits give low values 0.986 | locus YGR078C, strain PAC10, hits give low values 0.899 | locus YGR135W, strain pre9, hits give low values 0.92 | locus YGR229C, strain SMI1, hits give low values 0.91 | locus YGR252W, strain gcn5, hits give low values 0.776 | locus YHR013C, strain ard1, hits give low values 0.955 | locus YHR027C, strain rpn1, hits give low values 0.983 | locus YHR030C, strain SLT2, hits give low values 0.977 and 0.969 | locus YHR079C, strain IRE1 (second series), hits give low values 0.954 | locus YHR079C, strain IRE1, hits give low values 0.939 | locus YHR094C, strain hxt1, hits give low values 0.977 | locus YHR129C, strain ARP1, hits give low values 0.978 | locus YHR142W, strain chs7, hits give low values 0.923 | locus YHR200W, strain rpn10, hits give low values 0.948 | locus YIL066C, strain RNR3, hits give low values 0.935 | locus YIL073C, strain SPO22, hits give low values 0.962 | locus YIL125W, strain kgd1, hits give low values 0.978 | locus YIR030C, strain dcg1, hits give low values 0.971 | locus YJL092W, strain hpr5, hits give low values 0.99 | locus YJL095W, strain BCK1 (second series), hits give low values 0.968 | locus YJL095W, strain BCK1, hits give low values 0.882 and 0.963 | locus YJL115W, strain asf1, hits give low values 0.995 | locus YJL129C, strain trk1, hits give low values 0.896 | locus YJL134W, strain LCB3, hits give low values 0.985 | locus YJL154C, strain vps35, hits give low values 0.973 | locus YJL164C, strain tpk1, hits give low values 0.973 | locus YJL166W, strain qcr8, hits give low values 0.967 | locus YJL168C, strain set2, hits give low values 0.973 | locus YJL187C, strain SWE1 (second series), hits give low values 0.912 | locus YJR043C, strain POL32, hits give low values 0.943 | locus YJR066W, strain TOR1, hits give low values 0.9
